# Active and inactive are the calls of the source.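 How the source made its calls, unless noted: active means inhibition above 20% together with a positive visual image hit; inconclusive means visual image hit but inhibition not above 20%; inactive means no visual image hit.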
# What was measured:
# [1] = inhibitors of TNFa-induced NFkB p65 translocation, primary screen, imaging, HUVEC, MLSMR starter and 10KST1 sets (AID 438); conditions: HUVEC TNFa-induced p65 nuclear translocation; cell count: measured here: nuclei count (cytotoxicity indicator), at 2.08 µM; inhibition: at 2 µM, stronger effect = higher value, 0% TNFa-plus-vehicle, 100% no-TNFa wells;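 further: compound added about 3h40 before a 20 min TNFalpha stimulation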;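 on inhibition: signal is the nuclear over cytoplasmic p65 intensity ratio per well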
# [2] = reduction of polyQ htt aggregates in cells – imaging, exon1htt(103Q)mCFP cells, high-content imaging, primary screen (AID 483;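 active means visual image review flags a hit and inhibition of aggregation exceeds 20%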;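 further: compound exposure lasted 3 days before fixation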;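 on nuclei count: percent of the per-plate median nuclei count of sample wells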); conditions: exon1htt(103Q)mCFP cell line, aggregate imaging, at 2 µM; inhibition of aggregation: stronger effect = higher value; nuclei count: measured here: cell count, toxicity
# [3] = endothelial E-selectin expression blockers – imaging, HUVEC, immunofluorescence, MLSMR starter and 10KST1 sets, primary screen (AID 487;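 active means visually confirmed hit in the image check and inhibition above 20%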;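 on inhibition: signal is fraction of cell area covered by stained E-selectin grains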;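 on nuclei count: 100% = median nuclei count of all wells on the same plate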); conditions: HUVEC TNFalpha-induced E-selectin immunofluorescence imaging, at 2 µM; inhibition: stronger effect = higher value; nuclei count: measured here: cell number, toxicity
# [4] = target: Voltage-gated potassium channel subunit beta-2 (Rattus norvegicus) (UniProt P62483); test: inhibitors of rat Kvbeta2 reductase activity – biochemical, NADPH fluorescence, primary screen (AID 622;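 active means fluorescence slope higher than the sample average by over 3 SD, cut at about -0.22 in these data, passing the limit was not always enough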;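 further: slope of raw intensity against log time taken from 70 to 1610 s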); conditions: recombinant KvBeta, 4-cyanobenzaldehyde reduction, at 10 µM, stronger effect = higher value
# [5] = target: Voltage-gated potassium channel subunit beta-2 (Rattus norvegicus) (UniProt P62483); test: enhancers of rat Kvbeta2 NADPH turnover – biochemical, NADPH fluorescence, primary screen (AID 623;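 active means NADPH fluorescence slope more negative than the mean of all samples by about 3 SD, 99.7% confidence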;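 further: fluorescence intensity change per second fitted from 20 to 320 s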); conditions: Recombinant KvBeta, NADPH fluorescence decrease slope, 10 min; at 10 µM; stronger effect = lower value
# [6] = target: Alpha-2C adrenergic receptor (Homo sapiens) (UniProt P18825); test: compounds altering alpha2C-coupled GIRK flux – cell-based, HEK293 alpha2C/GIRK1/2, thallium flux, primary screen (AID 624;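 active means fluorescence slope after compound addition differing from the mean of all screened samples at 99.7% confidence, in either direction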;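 further: slope of fluorescence ratio to pre-addition baseline per second over 15 to 24 s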); conditions: thallium flux BTC fluorescence, at 10 µM, actives lie on both sides
# [7] = blockers of RIG-like receptor reporter activation – cell-based, Sendai virus stimulus, luciferase, 10K MLSCN set, TLR/RLR signaling modifier project, primary screen (AID 602276;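 active means inhibition at or above 50% at 10 µM; inactive means inhibition below 50%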;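 further: firefly luciferase from ISG56 promoter only with Renilla not read in this screen; 0% = Sendai virus plus DMSO and 100% = medium plus DMSO without virus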); conditions: HEK293 RL24 IRF3 luciferase reporter, at 10 µM, stronger effect = higher value
# [8] = TLR3 IRF3 reporter activation blockers – cell-based, poly I:C stimulus, luciferase, 10K MLSCN set, primary screen (AID 602277;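 active means inhibition of the reporter signal at or above 50%; inactive means inhibition below 50%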); conditions: HEK293-TLR3 RL24 IRF3 luciferase reporter, at 10 µM, stronger effect = higher value
# Voltage-gated potassium channel subunit beta-2 (Rattus norvegicus), sequence (P62483 whole entry, looked up): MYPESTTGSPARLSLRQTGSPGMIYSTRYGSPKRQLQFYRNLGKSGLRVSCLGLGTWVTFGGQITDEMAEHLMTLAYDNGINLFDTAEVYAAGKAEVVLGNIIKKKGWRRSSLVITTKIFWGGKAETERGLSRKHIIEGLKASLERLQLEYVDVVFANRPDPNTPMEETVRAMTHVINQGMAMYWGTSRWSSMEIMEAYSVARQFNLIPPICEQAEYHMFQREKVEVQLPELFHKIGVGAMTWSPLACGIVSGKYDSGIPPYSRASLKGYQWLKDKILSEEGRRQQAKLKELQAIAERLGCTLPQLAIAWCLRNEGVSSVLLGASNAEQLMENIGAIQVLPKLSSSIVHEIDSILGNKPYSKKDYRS
# Alpha-2C adrenergic receptor (Homo sapiens), sequence (P18825 whole entry, looked up): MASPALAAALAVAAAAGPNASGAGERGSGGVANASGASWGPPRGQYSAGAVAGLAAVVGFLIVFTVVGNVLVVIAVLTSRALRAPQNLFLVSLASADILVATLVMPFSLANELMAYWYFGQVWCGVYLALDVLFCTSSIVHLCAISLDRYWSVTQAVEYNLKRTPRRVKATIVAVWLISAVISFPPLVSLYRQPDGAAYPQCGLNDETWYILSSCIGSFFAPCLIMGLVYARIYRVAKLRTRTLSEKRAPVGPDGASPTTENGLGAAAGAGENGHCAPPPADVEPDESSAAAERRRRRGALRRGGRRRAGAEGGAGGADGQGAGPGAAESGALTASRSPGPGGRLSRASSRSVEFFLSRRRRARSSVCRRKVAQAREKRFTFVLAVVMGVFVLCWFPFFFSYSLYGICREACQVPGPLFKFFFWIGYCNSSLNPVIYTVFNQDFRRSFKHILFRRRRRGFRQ
SMILES,cell count [1],inhibition [1],inhibition of aggregation [2],nuclei count [2] [%],inhibition [3],nuclei count [3] [%],fluorescence slope [4],NADPH fluorescence slope [5],slope [6],inhibition [7],inhibition [8]
CCc1nn2c(N3CCOCC3)cc(C)nc2c1-c1ccc(F)cc1,716,-9.7% (inactive),-24.7% (inactive),101,-46.2% (inactive),114,-0.465 (inactive),-0.000126 (inactive),0.0049 (inactive),10.6% (inactive),18.4% (inactive)
Cc1nc(SCC(=O)Nc2cc(C)on2)c2c3c(sc2n1)CCCC3,461,2.5% (inactive),-13.2% (inactive),93.7,-33.9% (inactive),110,-0.579 (inactive),-5.9e-05 (inactive),0.00594 (inactive),6.61% (inactive),11.9% (inactive)
CCOC(=O)c1cccc(NC(=O)CSc2nnc(-c3cccnc3)n2CC)c1,517,-6.7% (inactive),1.2% (inactive),82.2,-12.8% (inactive),112,-0.506 (inactive),-2.6e-05 (inactive),0.00514 (inactive),12.5% (inactive),11.6% (inactive)
CCOC(=O)N1CCN(c2c(N3CCN(c4ccccn4)CC3)c(=O)c2=O)CC1,555,3.4% (inactive),25.3% (inactive),76.1,-24.6% (inactive),119,-0.506 (inactive),-5.8e-06 (inactive),0.00633 (inactive),9.82% (inactive),16.3% (inactive)
CCc1nc(N)c(C#N)c(-c2ccncc2)c1C,598,6.3% (inactive),-19.7% (inactive),100,-24.5% (inactive),106,-0.605 (inactive),-3.1e-05 (inactive),0.00327 (inactive),9.38% (inactive),19.4% (inactive)
CC(CN(C)Cc1ccccc1)OC(=O)c1ccc2c(c1)OCCO2 (stereo unspecified),596,0% (inactive),-0.4% (inactive),126,-40.2% (inactive),109,-0.48 (inactive),-5.1e-05 (inactive),0.00539 (inactive),8.96% (inactive),8.88% (inactive)
CC1(C)Cc2ccccc2C(N)=C1C#N,331,-0.8% (inactive),35.2% (active),71.1,9.4% (inactive),102,-0.479 (inactive),2e-05 (inactive),0.00508 (inactive),-11.4% (inactive),-26.4% (inactive)
CSCSC1=C(C#N)C(c2ccc(Cl)cc2)C(C(C)=O)=C(C)N1 (stereo unspecified),324,-1% (inactive),-2.2% (inactive),112,-47.6% (inactive),102,-0.451 (inactive),-0.00017 (inactive),0.00657 (inactive),10.5% (inactive),23.2% (inactive)
Cc1ccc(NC(=O)C2CCCN(S(=O)(=O)c3cnc[nH]3)C2)cc1F (stereo unspecified),521,0.9% (inactive),7.3% (inactive),99.9,-108% (inactive),126,-0.521 (inactive),-4.2e-05 (inactive),0.00688 (inactive),22.4% (inactive),21.8% (inactive)
COc1cccc(-n2c(SCC(=O)N3CCCC3)nc3c([nH]c4ccccc43)c2=O)c1,493,-5.9% (inactive),0.6% (inactive),75.6,5.4% (inactive),91.8,-0.544 (inactive),-1.5e-05 (inactive),0.00652 (inactive),-9.13% (inactive),55.5% (active)
Cc1[nH]nc(N=CC2=C(O)CC(C)(C)CC2=O)c1-c1ccccc1,551,-8.6% (inactive),-3.5% (inactive),85.2,15.4% (inactive),95.3,-0.344 (inactive),-2.3e-05 (inactive),0.00489 (inactive),-16.8% (inactive),13.8% (inactive)
Cc1[nH]c2ccccc2c(=O)c1CN1CCCCC1,400,2.1% (inactive),-1.5% (inactive),111,-47.3% (inactive),119,-0.453 (inactive),-5.7e-05 (inactive),0.00287 (inactive),6.83% (inactive),36.8% (inactive)
CCN(CC)S(=O)(=O)c1ccc(F)c(C(=O)NCCC(C)C)c1,497,-22% (inactive),37.4% (inactive),79.2,-22.3% (inactive),99.2,-0.353 (inactive),-1.6e-05 (inactive),0.00438 (inactive),-18.3% (inactive),-20.2% (inactive)
CCOC(=O)c1ccc(NC(=O)CSC2=NC(=O)C(CC)C(=O)N2)cc1 (stereo unspecified),534,-20.1% (inactive),-43.6% (inactive),83.8,-104% (inactive),102,-0.569 (inactive),2.6e-05 (inactive),0.00682 (inactive),-3.93% (inactive),-17% (inactive)
OC(CN1CCN(c2ccccn2)CC1)Cn1c2ccccc2c2ccccc21 (stereo unspecified),386,5.1% (inactive),7.2% (inactive),104,-14.4% (inactive),107,-0.472 (inactive),5.1e-05 (inactive),0.00493 (inactive),1.54% (inactive),21.8% (inactive)
CCN(C(=O)c1cc(Cl)ccc1OC)c1ccccc1,354,5.3% (inactive),-20.6% (inactive),100,-7.9% (inactive),118,-0.447 (inactive),-4.1e-05 (inactive),0.00295 (inactive),14.3% (inactive),48.8% (inactive)
COC(=O)c1[nH]c2ccc(C)cc2c1NC(=O)CN1CCCc2ccccc21,408,3.1% (inactive),21.6% (inactive),83.4,-29.9% (inactive),106,-0.39 (inactive),-4.8e-05 (inactive),0.00333 (inactive),21.5% (inactive),12% (inactive)
C=CCNC(=O)c1cccc(Br)c1,399,6.3% (inactive),-3.3% (inactive),101,-24.7% (inactive),115,-0.448 (inactive),1.8e-05 (inactive),0.00497 (inactive),-5.88% (inactive),7.57% (inactive)
COc1ccccc1OCC(=O)Nc1cccc(-c2nc3ccccc3o2)c1,468,0% (inactive),1% (inactive),61.8,-65.1% (inactive),110,-0.374 (inactive),-1.4e-06 (inactive),0.00387 (inactive),-0.911% (inactive),-2.39% (inactive)
O=C(Cc1ccccc1)N1CCCC(c2nc(-c3cccs3)no2)C1 (stereo unspecified),731,-6.1% (inactive),-15.1% (inactive),89.6,-22.8% (inactive),121,-0.475 (inactive),1.1e-05 (inactive),0.00636 (inactive),-9.21% (inactive),2.57% (inactive)
Cc1nc2ncnn2c(C)c1CCC(=O)NCCCN1CCN(c2cccc(Cl)c2)CC1,352,-2% (inactive),-0.5% (inactive),99.1,-40.4% (inactive),107,-0.505 (inactive),-5.1e-05 (inactive),0.0065 (inactive),4.7% (inactive),16.9% (inactive)
COc1ccc(C2C(C(=O)N3CCCC3)c3cc(OC)c(OC)cc3C(=O)N2C)cc1 (stereo unspecified),583,-21.8% (inactive),7.8% (inactive),111,-71.5% (inactive),115,-0.544 (inactive),-5.3e-05 (inactive),0.00513 (inactive),3.19% (inactive),12.2% (inactive)
Cc1ccc(-n2c3c(cc(C(=O)NC4CCSC4=O)c2=O)C(=O)CC(C)(C)C3)cc1 (stereo unspecified),294,7.2% (inactive),7% (inactive),100,-48.3% (inactive),97.9,-0.458 (inactive),-8.6e-06 (inactive),0.00353 (inactive),-0.246% (inactive),38.6% (inactive)
CN(C)c1nc(Oc2ccc(=O)n(C)n2)nc(N2CCOCC2)n1,306,0.5% (inactive),17.6% (inactive),93.3,31.4% (inactive),96.5,-0.632 (inactive),1.5e-05 (inactive),0.00286 (inactive),16.8% (inactive),10.1% (inactive)
Cc1nn(C)c(C)c1NC(=O)CCSc1nc(-c2ccco2)cc(C(F)(F)F)n1,491,-2.2% (inactive),10.3% (inactive),108,23.6% (inactive),100,-0.432 (inactive),-6.1e-05 (inactive),0.00599 (inactive),4.67% (inactive),-10.1% (inactive)
Nn1c(SCc2csc(-c3ccccc3)n2)nnc1-c1cccs1,387,-14% (inactive),-10.8% (inactive),93.3,-37.9% (inactive),116,-0.454 (inactive),-7.1e-06 (inactive),0.00728 (inactive),31% (inactive),30.9% (inactive)

# — PubChem BioAssay
